Data published in PubChem BioAssay (NCATS).
Results filed as inconclusive are left out. Where a call stands in place of a potency, no number is given. Calls of active or inactive are those of the source. Calls follow the shape of the dose curve; as a rule, active = well fitted inhibition curve with a large enough effect; inconclusive = small, poorly fitted or top-dose-only effect; inactive = flat fitted curve, though single readings scatter.

Assay: qHTS to identify inhibitors of the type 1 interferon - major histocompatibility complex class I in skeletal muscle: primary screen against the NCATS LOPAC collection (AID 1347405);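 also: lytic HiBiT luminescence reporting HLA-B protein level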
Conditions: iHSKM muscle cells, IFN-b-induced MHC-I HiBiT luminescence, 24 h; series mostly up to 45.9 µM
Summary of the method: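 CRISPR-engineered immortalized human myoblasts (C25cl48) with HiBiT fused to endogenous HLA-B*08:01, stimulated with 4 ng/ml IFN-beta. LOPAC compounds tested as a 7-point 1:4.3 titration (top 46 uM final), 24 h at 37 C; lytic HiBiT luminescence read.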
Potency is read from the fitted curve at half-maximal effect.

SMILES | Potency
CC(C)(C)NCC(O)COc1cccc2[nH]c(=O)[nH]c12 (stereo unspecified) | inactive
COc1ccc(NC(=O)c2ccc(-c3ccc(-c4noc(C)n4)cc3C)cc2)cc1N1CCN(C)CC1 | 25.1 µM (active)
O=C(O)CCC/C=C\C[C@@H]1[C@@H](/C=C/[C@H](O)C2Cc3ccccc3C2)[C@@H](F)C[C@@H]1O | inactive
NCCCCN=C(N)N | inactive
COC(=O)C(N)Cc1ccc(Cl)cc1 (stereo unspecified) | inactive
O=c1cc(O)cc(/C=C/c2ccc(O)c(O)c2)o1 | inactive
CCCn1c(=O)c2[nH]c(-c3ccc(S(=O)(=O)O)cc3)nc2n(CCC)c1=O | inactive
C=CC[C@H](N)C(=O)O | inactive
CCCc1c(-c2ccc(O)cc2)nn(-c2ccc(O)cc2)c1-c1ccc(O)cc1 | inactive
CC(=O)N[C@@H](Cc1c[nH]c2ccccc12)C(=O)OCc1cc(C(F)(F)F)cc(C(F)(F)F)c1 | inactive
NC1C=CC=C(C(=O)O)C1 (stereo unspecified) | inactive
Nc1ccc(-c2nc3ccc(-c4nc5ccc(N)cc5[nH]4)cc3[nH]2)cc1 | inactive
Cc1nc(N=Nc2ccc(C(=O)O)cc2)c(COP(=O)(O)O)c(C=O)c1O | inactive
NS(=O)(=O)c1cccc2c1c([N+](=O)[O-])cc1nc(O)c(O)nc12 | inactive
CCCCCCCCCC[Si](C)(C)CCC(=O)NC(Cc1ccc(C)cc1)c1ccccc1 (stereo unspecified) | inactive
CNCCc1cnc(CCC(c2ccccc2)c2ccccc2)[nH]1 | inactive
O=C(O)CCC(=O)N1CCCC1C(=O)O (stereo unspecified) | inactive
CCCCS(=N)(=O)CC[C@H](N)C(=O)O (stereo partly specified) | inactive
NC1(C(=O)O)CCCCC1 | inactive
CC(=O)/C(C)=N/O | inactive
CC(O)C(O)[C@H]1CNc2nc(N)[nH]c(=O)c2N1 (stereo partly specified) | inactive
